{"source": "PubChem BioAssay AID686940", "about": "(The Scripps Research Institute Molecular Screening Center, 2013)", "note": "The whole screen tested about 370,000 compounds, of which about 2,600 (0.7%) were called active. Many of the other results were omitted from the sample, so actives are more common in it than they were. A number with no mark means an inactive call.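 The calls were made as follows: active = inhibition above a per-plate cutoff, mean inhibition of test wells between control levels plus 3 SD (cut at about 38% in these data); inactive = the rest.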"}
{"target": "COUP transcription factor 2 (Homo sapiens) (UniProt P24468)", "sequence (P24468 whole entry, looked up)": "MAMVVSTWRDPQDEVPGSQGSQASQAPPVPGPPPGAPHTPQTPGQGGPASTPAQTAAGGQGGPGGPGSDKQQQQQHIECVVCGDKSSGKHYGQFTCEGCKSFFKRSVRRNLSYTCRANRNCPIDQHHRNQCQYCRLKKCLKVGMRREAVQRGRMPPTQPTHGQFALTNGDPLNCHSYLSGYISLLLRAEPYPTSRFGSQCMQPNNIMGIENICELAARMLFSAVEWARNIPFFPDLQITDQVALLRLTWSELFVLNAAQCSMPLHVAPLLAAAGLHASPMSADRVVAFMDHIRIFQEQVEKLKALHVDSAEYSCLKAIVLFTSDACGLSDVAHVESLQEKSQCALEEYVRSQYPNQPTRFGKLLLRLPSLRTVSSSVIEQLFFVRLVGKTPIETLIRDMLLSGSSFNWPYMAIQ", "experiment": "NR2F2 transcriptional activity inhibitors, primary screen, cell-based, luciferase reporter, HEK293T, luminescence (AID 686940);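 also: cells cotransfected with COUP-TFII expression vector driving the NGFI-A reporter; 0% = median of COUP-TF2 test wells and 100% = reporter-only cells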", "conditions": "HEK293T NGFI-A luciferase reporter, at 8.6 µM, hits give high values"}
{"smiles": "O=S(=O)(c1ccccc1)N1CCC(c2nc3ccccc3o2)CC1", "inhibition": "-11.5%"}
{"smiles": "CN(c1ccc(C(=O)N2CCc3ccccc3C2)cc1)S(C)(=O)=O", "inhibition": "-7.57%"}
{"smiles": "Cc1ccc(C)c(N2CCN(C(=O)Cn3ncn4cccc4c3=O)CC2)c1", "inhibition": "10.1%"}
{"smiles": "CN(C)S(=O)(=O)c1ccc(C(=O)NCC(C)(C)N2CCOCC2)cc1", "inhibition": "15.8%"}
{"smiles": "O=C(Nc1cccc(Cl)c1)OC1CC2CC1[C@H]1CCCCN1[C@H]2Cc1ccccc1", "note": "(some centres undefined)", "inhibition": "14.6%"}
{"smiles": "CC[n+]1cc(C)ccc1/C=C/c1ccc(N(C)C)cc1", "inhibition": "74.1% (active)"}
{"smiles": "CCc1ccccc1OCC(=O)Nc1ccc(C)c(S(=O)(=O)N2CCCCCC2)c1", "inhibition": "16.9%"}
{"smiles": "CCOc1ccc(OCc2ccc(C(=O)N(C)c3ccccc3)o2)cc1", "inhibition": "-8.76%"}
{"smiles": "O=C(c1cccc(C(F)(F)F)c1)N1CC[C@H]2[C@H](CCCN2Cc2cc(F)cc(F)c2)C1", "inhibition": "2.53%"}
{"smiles": "S=c1c2[nH]cnc2ncn1CCSc1ncnc2nc[nH]c12", "inhibition": "3.01%"}
{"smiles": "O=C(OC12CC3CC(CC(C3)C1)C2)c1ccc(NCc2cc(O)ccc2O)cc1", "inhibition": "82.7% (active)"}
{"smiles": "Cc1ccc(S(=O)(=O)N2CCCC(C(=O)N3CCN(C)CC3)C2)cc1", "note": "(centres undefined)", "inhibition": "8.22%"}
{"smiles": "O=C1CCC2(CCC(c3ccc(Cl)cc3)CC2)N1CCO", "note": "(centres undefined)", "inhibition": "20.9%"}
{"smiles": "COC(=O)[C@]1(S(=O)(=O)c2ccccc2)C[C@@H]2ON=C(c3ccc(OC)cc3)[C@@H]2C1", "inhibition": "3.59%"}
{"smiles": "CC(O)(c1cccc(F)c1)c1nc(-c2ccc3c(c2)OCO3)cs1", "note": "(centres undefined)", "inhibition": "8.11%"}
{"smiles": "Cc1ccc(C)c(S(=O)(=O)N2CCN(c3ncnc4sccc34)CC2)c1", "inhibition": "61.2% (active)"}
{"smiles": "Nc1[nH]c(/C=C2/CCCCC2n2[nH]c(=O)n(-c3ccccc3)c2=O)c(Cc2ccccc2)[n+]1Cc1ccccc1", "note": "(centres undefined)", "inhibition": "10.8%"}
{"smiles": "O=C(CCNC(=O)c1ccc(Cl)cc1)NC1CCCc2ccccc21", "note": "(centres undefined)", "inhibition": "-32.6%"}
{"smiles": "CCc1ccc(N(CC)c2ncnc3nc[nH]c23)cc1", "inhibition": "39.6% (active)"}
{"smiles": "CCN1/C(=C\\c2ccc3ccccc3[n+]2CC)Sc2cc(C)ccc21", "inhibition": "73% (active)"}
{"smiles": "Cc1ccc(S(=O)(=O)NCCC(=O)NC2CCN(Cc3ccccc3)CC2)cc1", "inhibition": "9.92%"}
{"smiles": "Cc1ccc(Nc2nc(CSc3nnc(-c4ccncc4)n3-c3ccccc3C)cs2)cc1", "inhibition": "39.8% (active)"}
{"smiles": "O=C(CSc1nc2ccccc2s1)NN=Cc1ccc(O)cc1O", "inhibition": "-18.2%"}
{"smiles": "O=[N+]([O-])c1ccc(N2CCN(c3ccc(F)cc3)CC2)cn1", "inhibition": "-9.2%"}
{"smiles": "CCC(=O)Nc1ccc2c(c1)C(=O)N(C)[C@@H]1CC[C@@H](CC(=O)NCCc3ccccc3)O[C@H]1CO2", "inhibition": "19%"}
{"smiles": "CC1CCN(c2ccc(C(=O)O)cc2NS(=O)(=O)c2ccc(Br)s2)CC1", "inhibition": "-3.26%"}
{"smiles": "Cc1nn(C(C)C(=O)NCCC2=CCCCC2)c(=O)c2nn(-c3ccccc3)c(C)c12", "note": "(centres undefined)", "inhibition": "-2%"}
{"smiles": "O=S1(=O)c2c(NCc3ccco3)cccc2Oc2ccccc2CN1Cc1cn(Cc2cccc(C(F)(F)F)c2)nn1", "inhibition": "-1.36%"}
{"smiles": "COC(=O)c1cc(S(=O)(=O)N2CCN(C(=O)C3CCCO3)CC2)cn1C", "note": "(centres undefined)", "inhibition": "-3.24%"}
{"smiles": "O=C(CCS(=O)(=O)c1ccccc1)Nc1ccc(Cl)c(Cl)c1", "inhibition": "-30.7%"}
{"smiles": "CCC(=O)Nc1ccc2c(c1)C(=O)N(C)[C@H]1CC[C@H](CC(=O)NCCOC)O[C@@H]1CO2", "inhibition": "13.3%"}
{"smiles": "C#CCN([C@H](C(=O)OC)C(C)CC)S(=O)(=O)c1ccccc1Br", "note": "(some centres undefined)", "inhibition": "-21.6%"}
{"smiles": "CCOC(=O)C1=C(c2ccc(OC)cc2)C(=O)c2ccccc2C1=O", "inhibition": "74.4% (active)"}
{"smiles": "O=C(CN1CCCc2ccccc21)NCc1ccc(F)cc1", "inhibition": "5.12%"}
{"smiles": "CC(C)CNS(=O)(=O)CC1NCCc2ccccc21", "note": "(centres undefined)", "inhibition": "10.8%"}
{"smiles": "CC1(C)CC2CC(C)(CN2c2ncnc3ccc(Br)cc23)C1", "note": "(centres undefined)", "inhibition": "16.5%"}
{"smiles": "CCc1ccc(-c2nn(-c3ccccc3)cc2CSC(=N)N)cc1", "inhibition": "-5%"}
{"smiles": "O=C1CC[C@@]23CCCN2C(=O)CCC[C@H]3[C@H]1Cc1ccccc1", "inhibition": "-3.33%"}
{"smiles": "CCOC(=O)C1C(=O)C=C(c2ccc(OC)cc2)CC1c1ccco1", "note": "(centres undefined)", "inhibition": "-3.88%"}
{"smiles": "Cc1ccc(F)cc1NC(=O)Cc1nn(C)c(=O)c2ccccc12", "inhibition": "54.3% (active)"}
{"smiles": "C=CCOC/C=C/C#CCN(CC=C)Cc1ccc(OC)cc1OC", "inhibition": "-4.38%"}
{"smiles": "COc1cccc(/C=C2\\CC3(OC(C)=O)CCCN2C3)c1", "note": "(centres undefined)", "inhibition": "-14.3%"}
{"smiles": "O=C1NC[C@H](CCCCN2C[C@H](Cc3ccccc3)N(Cc3ccccc3)C(=O)C2=O)N(CCc2ccc(O)cc2)C1=O", "inhibition": "-7.95%"}
{"smiles": "CCN(CC)P(=O)(C(NC(=O)OC)C(F)(F)C(F)(F)C(F)(F)C(F)F)N(CC)CC", "note": "(centres undefined)", "inhibition": "98.4% (active)"}
{"smiles": "COc1cccc(CSc2nnc(-c3cccnc3)n2Cc2ccccc2)c1", "inhibition": "14.1%"}
{"smiles": "Cc1ccc(NC(=O)Cn2cnc3c(OCc4ccccc4)ncnc32)cc1C", "inhibition": "2.95%"}
{"smiles": "COC(=O)c1ccc(C(=O)NC2CC(C)(C)Cc3c2cnn3-c2ccc(F)cc2)nc1", "note": "(centres undefined)", "inhibition": "-4.63%"}
{"smiles": "CC1(C(=O)NS(=O)(=O)c2ccccc2)CCN1C(=O)Cc1ccc(-c2ccccc2)cc1", "note": "(centres undefined)", "inhibition": "-9.63%"}
{"smiles": "CCCCOCCCNC(=O)C[C@H]1C[C@@]2(C(=O)OC)C(=C[C@H](COCc3ccccc3)O[C@@H]2C)N(Cc2cccc3ccccc23)C1=O", "inhibition": "14.6%"}
{"smiles": "O=C(c1cncc(Br)c1)N1CCN(c2ccc([N+](=O)[O-])cc2)CC1", "inhibition": "9.04%"}
{"smiles": "Cc1cccc(NC(=O)C[C@H]2CC[C@H]3[C@@H](COc4ccc(NC(=O)Nc5ccccc5)cc4C(=O)N3C)O2)c1", "inhibition": "-4.77%"}
{"smiles": "COc1ccc(Nc2ncnc3ccc(Br)cc23)c(OC)c1", "inhibition": "39.9% (active)"}
{"smiles": "COc1ccc(CN(CCN2CCOCC2)C(=O)c2ccc(C)cc2)cc1OC", "inhibition": "-7.96%"}
{"smiles": "Cc1cccc(C(=O)Nc2c(-c3ccc(F)cc3)nc3ncccn23)c1", "inhibition": "-5.63%"}
{"smiles": "O=C1NC[C@H](CCCCN2C[C@H](Cc3ccc(O)cc3)N(CCc3ccccc3)C(=O)C2=O)N(CCc2ccccc2)C1=O", "inhibition": "-1.56%"}
{"smiles": "OC[C@@H]1CN(Cc2cccs2)C[C@H](n2cnc3c(Nc4ccccc4)ncnc32)O1", "inhibition": "10.6%"}
{"smiles": "COc1ccccc1CCNC(=O)C1CCN(c2nc(C)cc(C)n2)CC1", "inhibition": "1.51%"}
{"smiles": "COC(=O)c1ccccc1NC(=O)CSc1n[nH]c(-c2ccncc2)n1", "inhibition": "8.9%"}
{"smiles": "COCCCNC(=O)C[C@H]1C[C@@]2(C(=O)OC)C(=C[C@H](C(C)(C)C)O[C@@H]2C)N(Cc2ccc(Cl)cc2Cl)C1=O", "inhibition": "6.74%"}
{"smiles": "Cc1nc(CNc2ncnc3ccc(-c4ccc5c(c4)OCO5)cc23)cs1", "inhibition": "10.5%"}
{"smiles": "CCOc1ccc(Br)cc1CSC(=N)N", "inhibition": "22.1%"}
{"smiles": "COc1ccc(-n2c(COc3ccc(C)cc3)nnc2SCC(=O)Nc2ccc(Oc3ccccc3)cc2)cc1", "inhibition": "9.67%"}
{"smiles": "O=C(C1CCCN1S(=O)(=O)c1ccccc1)N1CCc2ccccc2C1", "note": "(centres undefined)", "inhibition": "7.01%"}
{"smiles": "O=C(NC1CCCCN(Cc2cccc(C(F)(F)F)c2)C1=O)c1ccccc1I", "note": "(centres undefined)", "inhibition": "22.4%"}
{"smiles": "Cn1nccc1C(=O)NC1CCCc2c1cnn2-c1ccc(F)cc1F", "note": "(centres undefined)", "inhibition": "60.9% (active)"}
{"smiles": "Cc1ccc(S(=O)(=O)N2CCC3(CC2)OCCO3)c(C)c1", "inhibition": "0.83%"}
{"smiles": "COc1cccc(CNc2ncc(-c3ccccc3)n2C)c1", "inhibition": "-0.1%"}
{"smiles": "CC(=O)Nc1ccc(-c2csc(NC(=O)Nc3ccccc3)n2)cc1", "inhibition": "60.9% (active)"}
{"smiles": "O=C(c1cc(C(=O)N2CCN(c3ccc(F)cc3)CC2)cc([N+](=O)[O-])c1)N1CCN(c2ccc(F)cc2)CC1", "inhibition": "58.1% (active)"}
{"smiles": "CCCOc1ccc(Oc2c(Cl)cnn(Cc3cccc4ccccc34)c2=O)cc1", "inhibition": "3.48%"}
{"smiles": "COc1ccc(CNC(=O)COc2cccnc2[N+](=O)[O-])cc1", "inhibition": "0.02%"}
{"smiles": "CC(C)CSc1nnc(-c2cccnc2)n1Cc1ccccc1", "inhibition": "9.79%"}
{"smiles": "COc1cc(/C=C/C(=O)n2cnc3ccccc32)cc(OC)c1OC", "inhibition": "47.1% (active)"}
{"smiles": "CC(NC(=O)CCC(=O)N1CCN(S(=O)(=O)c2ccc(Cl)cc2)CC1)c1ccccc1", "note": "(centres undefined)", "inhibition": "-14.9%"}
{"smiles": "O=S(=O)(c1ccc2c(c1)OCCCO2)N1CCN(S(=O)(=O)c2c(F)cccc2F)CC1", "inhibition": "9.89%"}
{"smiles": "O=c1oc2ccccc2cc1-c1cn(-c2ccccc2)c(=S)[nH]1", "inhibition": "81.6% (active)"}
{"smiles": "C=CCN1C(=O)[C@@H](CC(=O)N2CCN(C(=O)c3ccco3)CC2)[C@]2(C(=O)OC)CCCCC=C12", "inhibition": "-0.82%"}
{"smiles": "COc1ccc(C(=O)NC2CC(C)(C)Cc3c2cnn3-c2ccccc2)c(OC)c1", "note": "(centres undefined)", "inhibition": "-0.91%"}
{"smiles": "CC(C)(CNC(=O)c1ccc(Cl)c(S(=O)(=O)N2CCc3ccccc3C2)c1)N1CCOCC1", "inhibition": "65% (active)"}
{"smiles": "CCOc1ccc(Oc2c(Cl)cnn(-c3ccc(C)cc3)c2=O)cc1", "inhibition": "7.75%"}
{"smiles": "COc1ccc(CCNC(=O)COC(=O)Cc2cc(OC)c(OC)c(OC)c2)cc1", "inhibition": "2.38%"}
{"smiles": "COc1ccc(N2CCN(CCNS(=O)(=O)c3ccc(C(C)(C)C)cc3)CC2)cc1", "inhibition": "2.21%"}
{"smiles": "Cc1ccc(NC(=O)c2ccc(S(=O)(=O)NCC3CCCO3)cc2)cc1C", "note": "(centres undefined)", "inhibition": "-13.5%"}
{"smiles": "O=C(Nc1ccccc1)N1CCN(Cc2nc3ccccc3c(=O)[nH]2)CC1", "inhibition": "13.6%"}
